The values that follow come from PubChem BioAssay (NCI).

A short description of experiment [1]: NCI Yeast Anticancer Drug Screen. Data for the rad50 strain (AID 155).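 Also: 0% = growth of vehicle-only cultures of the same strain.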 The settings on record: S. cerevisiae rad50 strain growth inhibition, stronger effect = higher value; at 50.0 µM unless noted. The gist of the method: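 Vehicle-treated cultures provide the reference for the growth inhibition reported for compound-exposed, repair-deficient yeast.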
Experiment [2] in a line: NCI Yeast Anticancer Drug Screen. Data for the mec2-1 strain (AID 157). The settings on record: S. cerevisiae mec2-1 strain, stronger effect = higher value; at 50.0 µM unless noted. In a few lines: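 Cells of the genetically defined mec2-1 yeast strain are incubated with test compound. Inhibition of growth is calculated against vehicle-treated controls.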
A short description of experiment [3]: NCI Yeast Anticancer Drug Screen. Data for the sgs1 mgt1 strain (AID 161).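 Also: 0% = growth of cultures given vehicle only.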 The settings on record: S. cerevisiae sgs1 mgt1 strain, stronger effect = higher value; at 50.0 µM unless noted. In a few lines:
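Inhibition of yeast growth, normalised to vehicle-treated controls, is reported for a strain bearing genetic alterations in DNA damage repair.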

Experiment [4] in a line: NCI Yeast Anticancer Drug Screen. Data for the cln2 rad14 strain (AID 165).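 Also: 0% = growth equal to vehicle treated cultures.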 The settings on record: S. cerevisiae cln2 rad14 strain, stronger effect = higher value; at 50.0 µM unless noted. The gist of the method:
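The screen exposed genetically defined yeast (cln2 rad14) to test compounds and scored growth inhibition relative to vehicle-treated controls.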

Experiment [5] can be described thus: NCI Yeast Anticancer Drug Screen. Data for the bub3 strain (AID 167). The settings on record: S. cerevisiae bub3 mutant strain, stronger effect = higher value; at 50.0 µM unless noted. In a few lines:
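Mutant yeast screening strain plus compound; vehicle-treated cultures serve as the 0% inhibition reference.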

Experiment [6] in a line: NCI Yeast Anticancer Drug Screen. Data for the mlh1 rad18 strain (AID 175). The settings on record: S. cerevisiae mlh1 rad18 strain growth inhibition, stronger effect = higher value; at 50.0 µM unless noted. In a few lines: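 Compound-treated yeast growth, normalised to vehicle controls. Strain bears defined DNA repair mutations.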

Where “and” joins values, the source holds several entries; their conditions need not be identical. Identical values can stand only once. Compounds without any hit were thinned out: in the full panel of roughly 79,000, 15% have a hit. Values without a mark were called inactive. Calls of active or inactive are those of the source. Rule as the data show it: active = growth inhibition above about 70%; inactive = the rest.

`CC1(C)N=C(C(N)=O)c2ncn(Cc3ccccc3)c2N1`: the growth inhibition in experiment [1] was -29%; in experiment [2], -32.6%; in experiment [3] it was -23.6%; in experiment [4] it was 18.4%; in experiment [5] it was -8.1%; in experiment [6] it was -6.9%.

For the molecule `CCOC(=O)c1cc(C(O)C(O)C(O)CO)oc1C` (stereo not given), the growth inhibition was 14.6% in experiment [1]; 2.1% in experiment [2]; -6.45% in experiment [3]; -13.1% in experiment [4]; 21.9% in experiment [5]; 18.1% in experiment [6].

Turning to `CCC(=O)OCC(CC(=O)NCCc1ccccc1)=NCCc1ccccc1`, the growth inhibition in experiment [1] is 18.6%; in experiment [2], -0.6%; in experiment [3], 16.6%; in experiment [4], 9.15%; in experiment [5] it was 2.55%; in experiment [6], 14.9%.

As to `CC(C)c1cccc(C(C)C)c1NC(=O)N1CCCCC1`, the growth inhibition is 4.8% in experiment [1]; -16.2% in experiment [2]; 0.05% in experiment [3]; 3.85% in experiment [4]; -1.65% in experiment [5]; 10.2% in experiment [6].

As for `O=S(=O)(O)c1ccc(N=Nc2ccc(O)cc2)cc1`, the growth inhibition in experiment [1] is -15.8% and 28.8%; in experiment [2], -27.9% and -10.4%; in experiment [3], -10.1%; in experiment [4], -53.9%; in experiment [5], 3.7%; in experiment [6], -17.4% and 8.65%.

Regarding `CCCCCOC(=O)C#CC(=O)OCCCCC`, the growth inhibition in experiment [1] is 99.8% (active); in experiment [2] it was 99.8% (active); in experiment [3] it was 99.7% (active); in experiment [4] it was 99.4% (active); in experiment [5] it was 99.8% (active); in experiment [6], 99.7% (active).

As to `COc1ccc2c(c1)Cc1cc(NC(C)=O)ccc1-2`, the growth inhibition in experiment [1] was -4.55%; in experiment [2] it was -11.2%; in experiment [3], 21.5%; in experiment [4] it was -47.9%; in experiment [5], 4.1%; in experiment [6] it was 13.1%.

As for `NC1CCCC2CCC(N)C12` (stereo not given), the growth inhibition in experiment [1] was 17.9%; in experiment [2] it was 15.6%; in experiment [3], 20.8%; in experiment [4], 24.6%; in experiment [5], 10.7%; in experiment [6], 20.2%.

With `COC(=O)c1nnn(-c2ccc(Cl)cc2C)c1C(=O)c1ccc(OC)cc1`, the growth inhibition is -33.4% in experiment [1]; 0.95% in experiment [2]; -11.8% in experiment [3]; -2.45% in experiment [4]; -9.1% in experiment [5]; -20.2% in experiment [6].

For `CN(C)c1ccc(C(c2ccc(N(C)C)cc2)c2ccc([N+](=O)[O-])cc2)cc1`, the growth inhibition is -3.75% in experiment [1]; -35.7% in experiment [2]; -48.3% in experiment [3]; 8.3% in experiment [4]; 39% in experiment [5]; -16.8% in experiment [6].

`COc1cc(OC)c(-c2cc(=O)c3c(OC)c(OC)c(OC)c(OC)c3o2)cc1OC`: the growth inhibition in experiment [1] was -2.95%; in experiment [2], -3.8%; in experiment [3], -2.8%; in experiment [4], -44%; in experiment [5], 36.2%; in experiment [6], -21.1%.

For the molecule `CCCCCCCCCCCC(=O)NC(=S)Nc1cccc(O)c1`, the growth inhibition was 84.3% (active) in experiment [1]; 63.8% in experiment [2]; 74.4% (active) in experiment [3]; 90.3% (active) in experiment [4]; 93% (active) in experiment [5]; 81.4% (active) in experiment [6].

As to `O=C(c1ccccc1)c1cccc(C(=O)c2ccccc2)c1`, the growth inhibition is -2.1% in experiment [1]; -11.3% in experiment [2]; -12.9% in experiment [3]; 4.65% in experiment [4]; 7.35% in experiment [5]; -16.6% in experiment [6].

In the case of `CC1(CI)COC(c2ccccc2)(C2CCCCC2)OC1` (stereo not given), the growth inhibition is 2.95% in experiment [1]; -5.15% in experiment [2]; 5.2% in experiment [3]; 35.3% in experiment [4]; -16.2% in experiment [5]; 15.9% in experiment [6].

Turning to `CSC(N)=Nc1cccc2ccccc12`, the growth inhibition in experiment [1] is -44.2%; in experiment [2], -59%; in experiment [3] it was -40.5%; in experiment [4], -10.9%; in experiment [5], -34.2%; in experiment [6], -41%.

As to `CCOCc1cccc2ccccc12`, the growth inhibition in experiment [1] is -13.6%; in experiment [2], -33.9%; in experiment [3] it was -14.9%; in experiment [4], 9%; in experiment [5], -6.55%; in experiment [6], -23.9%.

For the molecule `Cc1ccnc(NS(=O)(=O)c2ccc(N=[N+]=[N-])cc2)n1`, the growth inhibition in experiment [1] was -3.2%; in experiment [2], -6%; in experiment [3], 1.9%; in experiment [4], -7.4%; in experiment [5], -17.6%; in experiment [6], -14%.

On to `COC1=Nc2ccccc2N2CCN=C12`, for which the growth inhibition was 4.55% in experiment [1]; -23.6% in experiment [2]; -8.7% in experiment [3]; -1.35% in experiment [4]; -8.75% in experiment [5]; -12.8% in experiment [6].

Turning to `CCC12C=CCN3CC[C@@]4(c5cc([C@@]6(C(=O)OC)C[C@@H]7CN(CCc8c6[nH]c6ccccc86)C[C@](O)(CC)C7)c(OC)cc5N(C)[C@H]4[C@@](O)(C(=O)NCCCCCCCCCCCC(=O)O)[C@@H]1O)C32` (stereo not given in full), the growth inhibition in experiment [1] is 19%; in experiment [2], 19.8%; in experiment [3] it was 21.6%; in experiment [4], 5%; in experiment [5], 25.3%; in experiment [6], -17.6%.

Regarding `O=S(=O)(CCCl)c1ccc(Br)cc1`, the growth inhibition in experiment [1] was 51.6%; in experiment [2] it was 44.6%; in experiment [3] it was 56.7%; in experiment [4], 18.8%; in experiment [5], 39.4%; in experiment [6], 57.5%.
